In the library only some 0.59% were active in any assay of this set; here they are far more common.
PKM2 activator = PKM2 (human) enzyme activation. P14618. purified PKM2, Kinase-Glo ATP luminescence, activation; response scale: 0% is enzyme alone, no compound. Potency, µM (series often up to 57.5 µM), without a hit: at the highest dose activation, hits mostly activators. actives 0.34% (n = 260,000); active = well fitted activation curve with a large enough effect; inconclusive = small, poorly fitted or top-dose-only effect; inactive = no such curve, though single readings can be large or run the other way; note: potency is the fitted concentration of half-maximal effect; % is set by controls: 0 for no effect and ±100 for the full control effect; nearly all actives have a fitted effect of over 55% in size
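Kinase-Glo luminescence reports ATP generated from ADP (0.1 mM) and PEP (0.5 mM) by purified hPK-M2 after 1 h at room temperature, pH 7.2 imidazole buffer; intermediate enzyme activity allows detecting inhibitors and activators.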
IL-2 act = activators of IL-2 | activation, % (series mostly up to about 46 µM) | actives 0.065% (n = 360,000) | IL-2 activation reporter assay, cell-based qHTS; stimulated with anti-CD3/CD4/CD28 beads; in transgenic mouse T cells; in the data active = activation above about 50%; inconclusive = mostly about 30% to 49%; note: 0% is about no effect
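Screening format: compound pinned onto unstimulated transgenic mouse T cells, 60 min incubation, then anti-CD3/anti-CD4/anti-CD28 bead stimulation for 18 hours at 37 degrees C, followed by EGFP and DsRed detection.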
Rango release inh = inhibitors of RanGTP-induced Rango-importin beta complex dissociation. AID 540253. O95149+P62826. Biochemical FRET Rango-importin beta, RanGTP-induced dissociation. actives 0.071% (n = 340,000). Potency, µM (highest dose often 46.1 µM), for inactives: at the highest dose activity change, negative = inhibition; note: potency is the fitted concentration of half-maximal effect; % of control where 0% means no effect; nearly all actives have a fitted effect of over 45% in size
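FRET read at 45 min, room temperature: inhibitors block the CFP/YFP signal rise when RanGTP (0.6 uM Ran, 2 mM GTP, 0.2 uM RCC1) frees Rango (0.1 uM) from importin beta (0.25 uM). Pre-read after 5 min compound exposure flags interference.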
Rango complex inh = prevents formation of the Rango-importin beta complex; Potency, µM (titrated, usually from 92.2 µM), for the others: at the top dose inhibition of complex formation; Rango CFP/YFP FRET sensor + importin beta, 45 min; AID 540263; Q14974; actives 0.031% (n = 340,000);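 note: potency is the fitted concentration of half-maximal effect; 0% = DMSO wells and 100% = buffer wells lacking importin beta; nearly all actives have a fitted effect of over 15% in size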
Target sequence (Q14974 whole entry, looked up): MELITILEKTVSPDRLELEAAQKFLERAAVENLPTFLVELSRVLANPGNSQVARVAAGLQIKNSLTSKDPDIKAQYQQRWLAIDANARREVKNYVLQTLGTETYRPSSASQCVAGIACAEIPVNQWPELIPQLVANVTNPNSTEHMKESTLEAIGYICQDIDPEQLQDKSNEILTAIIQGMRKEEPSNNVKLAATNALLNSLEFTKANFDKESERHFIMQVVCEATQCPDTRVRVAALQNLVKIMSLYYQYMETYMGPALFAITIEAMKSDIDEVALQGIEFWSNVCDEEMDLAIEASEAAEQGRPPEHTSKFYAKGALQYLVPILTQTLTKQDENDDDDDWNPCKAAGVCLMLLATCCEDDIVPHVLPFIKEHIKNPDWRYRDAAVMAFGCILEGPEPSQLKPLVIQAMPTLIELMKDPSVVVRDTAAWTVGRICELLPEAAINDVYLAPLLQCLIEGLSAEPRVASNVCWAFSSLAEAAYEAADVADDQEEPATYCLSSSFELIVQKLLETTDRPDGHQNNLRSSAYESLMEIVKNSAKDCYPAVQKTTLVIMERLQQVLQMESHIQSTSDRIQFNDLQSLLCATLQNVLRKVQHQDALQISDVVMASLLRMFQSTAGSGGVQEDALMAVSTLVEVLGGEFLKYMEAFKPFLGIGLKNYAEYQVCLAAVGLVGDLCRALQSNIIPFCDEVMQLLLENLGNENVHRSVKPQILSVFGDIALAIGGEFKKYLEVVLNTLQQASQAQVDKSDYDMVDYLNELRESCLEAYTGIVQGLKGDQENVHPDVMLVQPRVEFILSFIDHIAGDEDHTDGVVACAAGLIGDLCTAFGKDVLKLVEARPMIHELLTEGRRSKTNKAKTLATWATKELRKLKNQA
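Inhibition scored from the CFP 486 nm/YFP 530 nm FRET ratio 45 min after adding 0.125 microM importin beta to 50 nM Rango biosensor preincubated 5 min with compound (room temperature, PBS with DTT, Tween-20, BSA). No-importin wells as positive control.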
AT treatment = potential ataxia-telangiectasia treatments restoring KAP-1 phosphorylation. F2112 A-T fibroblasts, KAP-1 phosphorylation AlphaLISA; neocarzinostatin DNA damage 30 min before lysis. Potency, µM (titrated, usually from 57.5 µM), without a hit: at the top dose activation, usual class: activators. actives 0.19% (n = 320,000); active = well fitted activation curve with a large enough effect; inconclusive = small, poorly fitted or top-dose-only effect; inactive = no such curve, though single readings can be large or run the other way; note: potency is the fitted concentration of half-maximal effect; % of control where 0% means no effect; nearly all actives have a fitted effect of over 45% in size
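ATM-like activity read as KAP-1 phosphorylation via AlphaLISA donor/acceptor antibody pairs after lysis and 6 hr at 25C. Cells were ATM-null patient fibroblasts (F2112, hTERT), dosed 60 min, then exposed to the DSB inducer NCS for 30 min.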
An asterisk follows results filed as active; [ ] = dose if it differs, or a comment. Unless noted, calls come from the whole dose curve.

Screening O=C(OCCOc1cccc(Cl)c1)c1ccc2ncsc2c1 returned PKM2 activator 15.8µM*, IL-2 act -0.5, Rango release inh 11.6%, Rango complex inh 0.5% and AT treatment 2.8%.
CC(C)CC(=O)Nc1ccc(C(=O)COC(=O)Cc2n[nH]c(=O)c3ccccc23)cc1 was read as IL-2 act -0.4, Rango release inh 18.0%, Rango complex inh -0.4% and AT treatment 1.0%.
Screening COC(=O)c1c(NC(=O)CC2Nc3cc(C)c(C)cc3NC2=O)sc(C)c1C (stereo unspecified) returned PKM2 activator 10.8%, IL-2 act 61.7*, Rango release inh 2.8%, Rango complex inh -2.6% and AT treatment 2.6%.
For CCCOc1ccc(C(=O)CCC(=O)OCC(=O)Nc2ccc(OCC)cc2)cc1 the results were PKM2 activator -2.7% and AT treatment 14.1µM*.
Screening CCC(C)Sc1cccc(-c2nc3ccc(C)cn3c2NCc2ccccc2)c1 (stereo unspecified) returned IL-2 act -0.9, Rango release inh -11.0%, Rango complex inh inconclusive and AT treatment 22.4µM*.
`O=C(CSc1nc2ccc(Cl)cc2[nH]1)c1ccc2c(c1)OCO2` gave PKM2 activator 7.94µM*, IL-2 act -2.0, Rango release inh 3.5%, Rango complex inh 0.9% and AT treatment 1.5%.
Screening COc1ccccc1NC(=O)CC1Nc2ccccc2NC1=O (stereo unspecified) returned PKM2 activator -14.4%, IL-2 act -3.1, Rango release inh 11.6µM*, Rango complex inh inconclusive and AT treatment 7.9%.
Screening CCCCCCSc1cccc(-c2nc3cc(C)ccn3c2NCc2ccccc2)c1 returned IL-2 act -1.4, Rango release inh inconclusive, Rango complex inh inconclusive and AT treatment 20µM*.
For OC[C@@H]1CN(Cc2cccc(C(F)(F)F)c2)C[C@H](n2cnc3c(NCc4ccncc4)ncnc32)O1 the results were IL-2 act 2.0.
For CCN(CC)CCCCn1c(-c2ccccc2)nc2c(N(CCOC)CCOC)nc(C)nc21 the results were PKM2 activator 3.3%.
CCOC(=O)c1ccc(NC(=O)CCCN2C(=O)NC3(CCCC3)C2=O)cc1 was read as IL-2 act 0.3, Rango release inh -6.2%, Rango complex inh 2.2% and AT treatment -6.3%.
CCCNC(=O)C1(C)CCN(Cc2cc(-c3ccccc3)on2)C1 (stereo unspecified) was read as IL-2 act -0.3.
CCOC(=O)c1c(-c2ccc(C)cc2)cn2ccccc12 was read as PKM2 activator 1.2%, IL-2 act 2.4, Rango release inh 14.1%, Rango complex inh 5.8% and AT treatment 31.6µM*.
O=C(Cc1cccc(NC(=O)C2CCCN(C(=O)CCc3ccccc3)C2)c1)Nc1ccc(C(=O)N2CCCCC2)cc1 (stereo unspecified) was read as IL-2 act 0.3, Rango release inh -10.8% and Rango complex inh -0.6%.
Screening O=C(c1cc(-c2ccccn2)nc2ccc(Br)cc12)N1CCN(S(=O)(=O)c2ccccc2)CC1 returned PKM2 activator 25.1µM*, IL-2 act -0.3, Rango release inh 33.4%, Rango complex inh -4.2% and AT treatment 4.1%.
Screening Cc1ccc(-n2nc3cc(C)c(N)cc3n2)cc1 returned PKM2 activator -7.2%, IL-2 act 1.5, Rango release inh 18.4µM*, Rango complex inh inconclusive and AT treatment 14.3%.
Screening O=C(Nc1ccc(S(=O)(=O)Nc2nccs2)cc1)c1ccc(F)c(S(=O)(=O)N2CCOCC2)c1 returned PKM2 activator 22.8%, IL-2 act -0.5, Rango release inh inconclusive, Rango complex inh inconclusive and AT treatment 3.6%.
Screening Cc1ccc2nc(-c3cccc(-c4cccc(Cl)c4)c3)c(NCc3ccccc3)n2c1 returned IL-2 act -0.6, Rango release inh -5.7%, Rango complex inh inconclusive and AT treatment inconclusive.
For CCC(C)Sc1cccc(-c2nc3ccccn3c2NCc2ccccc2)c1 (stereo unspecified) the results were IL-2 act -3.5, Rango release inh inconclusive, Rango complex inh inconclusive and AT treatment 16.7%.
`CN1/C(=C/C(=S)NC(=O)C2(C)CC2(Cl)Cl)C(C)(C)c2ccccc21` (stereo unspecified) gave PKM2 activator -0.3%, IL-2 act -4.0, Rango release inh 0.517µM*[inhibitor], Rango complex inh inconclusive and AT treatment -6.3%.
Cc1nc(NCc2ccccc2)c2nc(-c3ccccc3)n(CCCN3CCCCC3C)c2n1 (stereo unspecified) was read as PKM2 activator -2.5%.
`O=C1C2C3C=CC(CC3)C2S(=O)(=O)C2C3C=CC(CC3)C12` (stereo unspecified) gave IL-2 act -0.1.
`CCC(C)Sc1cccc(-c2nc3ccc(Cl)cn3c2NCc2ccccc2)c1` (stereo unspecified) gave IL-2 act -0.4, Rango release inh inconclusive, Rango complex inh inconclusive and AT treatment 20µM*.
Screening Cc1nn(CC(=O)Nc2cccc(C(F)(F)F)c2)c(=O)c2cccn12 returned IL-2 act -4.0, Rango release inh -7.4%, Rango complex inh 0.3% and AT treatment 2.2%.
`c1ccc(NC2=Nc3cccc4cccc2c34)cc1` gave PKM2 activator 4.5%, IL-2 act -0.4, Rango release inh -0.7%, Rango complex inh inconclusive and AT treatment 0.3%.
O=C(NC1CCCC1)C(c1ccncc1)N(Cc1ccccc1)C(=O)c1ccc(-c2ccccc2)[nH]1 (stereo unspecified) was read as PKM2 activator 2.4%, IL-2 act 0.0, Rango release inh -9.2%, Rango complex inh -2.7% and AT treatment -4.1%.
For CCc1cc(C(=O)OC)c(NC(=O)CC2Nc3cc(C)c(C)cc3NC2=O)s1 (stereo unspecified) the results were PKM2 activator -1.6%, IL-2 act inconclusive, Rango release inh inconclusive, Rango complex inh inconclusive and AT treatment 14.3%.
O=S(=O)(c1ccc2ccccc2c1)N1CCN=C1SCc1cccnc1 was read as PKM2 activator 17.8µM*, IL-2 act 3.8, Rango release inh -9.4%, Rango complex inh -0.1% and AT treatment 3.7%.
Screening CC[C@H]1CCCCc2ccccc2[C@@H](C(=O)C[C@@H](O)CC(C)=O)OC1=O returned IL-2 act 0.9, Rango release inh 12.2%, Rango complex inh -2.9% and AT treatment 9.0%.
Cc1ccc(-n2c(SCC(=O)NCc3ccco3)nc3sc(C)c(C)c3c2=O)cc1 was read as PKM2 activator 0.5%, IL-2 act 0.4, Rango release inh 5.7%, Rango complex inh -0.4% and AT treatment 4.9%.
